The values that follow come from PubChem BioAssay (EPA / NIEHS).

Inconclusive results are not listed. The source made the active and inactive calls. The calls were made as follows, unless noted: active = hit-call score of the fitted dose curve at least 0.9, where 1 is the maximum; inactive = score below 0.9.

Assay [1] is described as follows: ATG_NF_kB_CIS: Attagene CIS-FACTORIAL HepG2 Assay for human Nuclear Factor Kappa B (NF-kB) (AID 2282991). The settings on record: HepG2 Attagene cis-factorial NF-kB reporter mRNA; actives raise or lower the signal. The method, boiled down:
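Measures mRNA induction of an NF-kB-responsive cis-element reporter in HepG2 cells transfected with multiple reporter units, sampled 24 h post-dosing; quantified by fluorescence after RT-PCR and capillary electrophoresis, fitted for activation or inhibition against DMSO.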

Assay [2] is described as follows: ATG_NRF2_ARE_CIS: Attagene CIS-FACTORIAL HepG2 Assay for human Nuclear Factor Erythroid 2 Related Factor 2 (NFR2) response to Antioxidant Response Elements (ARE) (AID 2282992). The note with it: HepG2 Attagene ARE/NRF2 reporter, transcription factor activity; actives raise or lower the signal. The gist of the method:
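Endogenous transcription factor activity read out as reporter transcript levels (RT-PCR plus capillary electrophoresis, fluorescence) in transiently transfected HepG2 cells. Measured at 24 h after dosing; gain or loss of signal fitted versus DMSO.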

Assay [3] can be described thus: ATG_Oct_MLP_CIS: Attagene CIS-FACTORIAL HepG2 Assay for human Octamer-Binding Transcription Factor (Oct) (AID 2282993). The note with it: HepG2 Attagene cis-factorial Oct reporter, mRNA; actives raise or lower the signal. The gist of the method:
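Transient MRTU transfection of HepG2 → 24 h compound treatment → RNA isolation, reverse transcription, PCR → 6-FAM primer extension, HpaI digest → capillary electrophoresis. Activity fitted both directions against DMSO.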

For assay [4], the target named is Cellular tumor antigen p53 (Homo sapiens) (UniProt P04637). Description: ATG_p53_CIS: Attagene CIS-FACTORIAL HepG2 Assay for human p53 Transcription Factor (AID 2282994). The settings on record: HepG2 p53 cis-element reporter, Attagene mRNA; actives raise or lower the signal. The gist of the method:
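Endogenous p53 activity read in transiently transfected HepG2 from a cis-element-driven reporter transcript after 24 h exposure. RNA reverse-transcribed, PCR-amplified, fluorescently labelled and sized by capillary electrophoresis; gain or loss fitted against DMSO baseline.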

A short description of assay [5]: BSK_3C_TissueFactor: BioMAP Diversity Plus: 3C Assay for Tissue Factor Biomarker Activity (AID 2282997). The note with it: BioMAP 3C HUVEC, tissue factor biomarker readout; actives raise or lower the signal. The gist of the method: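 In this endothelial system, HUVEC are treated for 24 h and Tissue Factor is assessed by ELISA, normalised to DMSO.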
Assay [6] in a line: BSK_3C_uPAR: BioMAP Diversity Plus: 3C Assay for Urokinase-type plasminogen activator receptor (uPAR) Biomarker Activity (AID 2282998). The note with it: BioMAP 3C HUVEC, uPAR biomarker ELISA; actives raise or lower the signal. The method, boiled down:
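ELISA readout of uPAR on human vascular endothelium (umbilical vein primary cells), taken 24 h after chemical dosing. Increases and decreases are both fitted relative to DMSO vehicle.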
In general terms: In an ELISA, binding on a coated surface is turned into a signal by an enzyme label.

A short description of assay [7]: BSK_3C_VCAM1: BioMAP Diversity Plus: 3C Assay for Vascular cell adhesion molecule 1 (VCAM1) Biomarker Activity (AID 2282999). The settings on record: BioMAP 3C HUVEC, VCAM1 ELISA, cytokine-stimulated; actives raise or lower the signal. The gist of the method: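 HUVEC primary cells, 24 h compound exposure; VCAM-1 by ELISA; gain/loss of signal fitted bidirectionally vs DMSO baseline.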

Assay [8] is described as follows: BSK_4H_Eotaxin3: BioMAP Diversity Plus: 4H Assay for Eotaxin 3 Biomarker Activity (AID 2283000).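 As to outcome: CCL26 protein level quantified by ELISA in parallel with SRB cytotoxicity check.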 The settings on record: primary human endothelial cells (HUVEC); actives raise or lower the signal. The method, boiled down:
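ELISA quantitation of CCL26 (Eotaxin-3) protein from chemically dosed human vascular endothelial cells at 24 h; increases and decreases both scored relative to DMSO-treated baseline.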

Assay [9] has as its target human Peroxisome Proliferator-activated Receptor alpha (PPARa), PPARA (gene 5465) (UniProt Q07869). Description: ATG_PPARa_TRANS: Attagene TRANS-FACTORIAL HepG2 Assay for human Peroxisome Proliferator-activated Receptor alpha (PPARa) (AID 2283001; active = hit-call score of the fitted dose curve at least 0.9, where 1 is the maximum;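 as to AC50: potency for gain of reporter signal over DMSO so agonist or activator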). The method, boiled down: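 Transient HepG2 transfection, GAL4-UAS reporters, NR-Gal4 chimeras; 24 h compound exposure. Readout: reporter transcripts by RT-PCR, 6-FAM primer extension, HpaI digest, capillary electrophoresis. Positive direction vs DMSO baseline.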

In assay [10] the target is human Peroxisome Proliferator-activated Receptor delta (PPARd), PPARD (gene 5467) (UniProt Q03181). Description: ATG_PPARd_TRANS: Attagene TRANS-FACTORIAL HepG2 Assay for human Peroxisome Proliferator-activated Receptor delta (PPARd) (AID 2283002; active = hit-call score of the fitted dose curve at least 0.9, where 1 is the maximum). The gist of the method: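 HepG2 cells transiently transfected with GAL4-UAS multiplexed reporter units driven by exogenous chimeric NR-GAL4 proteins; 24 h compound exposure. Reporter mRNA measured by RT-PCR, 6-FAM primer extension, HpaI digestion and capillary electrophoresis; gain of signal fitted relative to DMSO.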
human Peroxisome Proliferator-activated Receptor delta (PPARd), PPARD (gene 5467), sequence (Q03181 whole entry, looked up, the tested form may be a part): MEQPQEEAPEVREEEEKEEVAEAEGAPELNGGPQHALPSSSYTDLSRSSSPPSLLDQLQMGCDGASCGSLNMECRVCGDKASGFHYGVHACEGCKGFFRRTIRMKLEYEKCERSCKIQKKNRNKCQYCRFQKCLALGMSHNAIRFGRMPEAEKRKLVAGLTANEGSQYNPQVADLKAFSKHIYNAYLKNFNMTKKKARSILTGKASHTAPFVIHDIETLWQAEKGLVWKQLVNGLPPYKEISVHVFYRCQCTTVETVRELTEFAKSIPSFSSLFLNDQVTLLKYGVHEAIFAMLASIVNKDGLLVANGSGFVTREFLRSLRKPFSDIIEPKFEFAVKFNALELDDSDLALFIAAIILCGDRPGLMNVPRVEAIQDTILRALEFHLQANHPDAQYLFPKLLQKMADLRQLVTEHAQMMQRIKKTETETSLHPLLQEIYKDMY

Read-out in assay [11]: Intercellular Adhesion Molecule 1 (ICAM1), ICAM1 (gene 3383)
In words: BSK_3C_ICAM1: BioMAP Diversity Plus: 3C Assay for Intercellular Adhesion Molecule 1 (ICAM1) Biomarker Activity (AID 2283003). The note with it: primary human endothelial cells (HUVEC); actives raise or lower the signal. The method, boiled down: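 ELISA read-out of ICAM-1; HUVEC (primary human), 3C system, 24 h post-dosing; bidirectional fit vs DMSO baseline.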

Assay [12] has as its target human Retinoic Acid Receptor beta (RARb), RARB (gene 5915) (UniProt P10826). In words: ATG_RARb_TRANS: Attagene TRANS-FACTORIAL HepG2 Assay for human Retinoic Acid Receptor beta (AID 2283004; active = hit-call score of the fitted dose curve at least 0.9, where 1 is the maximum). The gist of the method:
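Fluorescent capillary-electrophoresis detection of GAL4-UAS reporter mRNA defines the endpoint, with induction over DMSO-treated wells scored as activity. Transiently transfected human hepatoma HepG2 cells expressing exogenous NR–Gal4 proteins are exposed to test chemicals for 24 h.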

Assay [13] addresses Retinoic acid receptor alpha (Homo sapiens) (UniProt P10276). In words: ATG_RARa_TRANS: Attagene TRANS-FACTORIAL HepG2 Assay for human Retinoic Acid Receptor alpha (RARa) (AID 2283005; active = hit-call score of the fitted dose curve at least 0.9, where 1 is the maximum). The gist of the method: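 HepG2 transiently transfected with multiplex GAL4-UAS reporter units including a human RARa–GAL4 chimera; 24 h compound exposure. Reporter mRNA quantified by RT-PCR, 6-FAM labeling and capillary electrophoresis; gain of signal versus DMSO.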

Assay [14] in a line: BSK_3C_Proliferation: Cell Proliferation Assessment in the BioMAP Diversity Plus: 3C Assay (AID 2283006).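 Also: potency may reflect either rise or fall in cell number versus DMSO.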 The note with it: primary human endothelial cells (HUVEC). The gist of the method:
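HUVEC, sub-confluent; 48 h chemical exposure; 10% TCA fix, 0.1% SRB stain, A560 total protein. Gain or loss of signal fitted both directions vs DMSO control.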

The target of assay [15] is Peroxisome proliferator-activated receptor gamma (Homo sapiens) (UniProt P37231). Description: ATG_PPARg_TRANS: Attagene TRANS-FACTORIAL HepG2 Assay for human Peroxisome Proliferator-activated Receptor-gamma (PPARg) (AID 2283007; active = hit-call score of the fitted dose curve at least 0.9, where 1 is the maximum). The method, boiled down: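 Gain-of-signal endpoint relative to DMSO, derived from reporter mRNA levels quantified by RT-PCR and capillary electrophoresis. Cells were HepG2 transiently expressing a chimeric NR-Gal4 construct with GAL4-UAS reporters, exposed to chemicals for 24 h.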
Peroxisome proliferator-activated receptor gamma (Homo sapiens), sequence (P37231 whole entry, looked up, the tested form may be a part): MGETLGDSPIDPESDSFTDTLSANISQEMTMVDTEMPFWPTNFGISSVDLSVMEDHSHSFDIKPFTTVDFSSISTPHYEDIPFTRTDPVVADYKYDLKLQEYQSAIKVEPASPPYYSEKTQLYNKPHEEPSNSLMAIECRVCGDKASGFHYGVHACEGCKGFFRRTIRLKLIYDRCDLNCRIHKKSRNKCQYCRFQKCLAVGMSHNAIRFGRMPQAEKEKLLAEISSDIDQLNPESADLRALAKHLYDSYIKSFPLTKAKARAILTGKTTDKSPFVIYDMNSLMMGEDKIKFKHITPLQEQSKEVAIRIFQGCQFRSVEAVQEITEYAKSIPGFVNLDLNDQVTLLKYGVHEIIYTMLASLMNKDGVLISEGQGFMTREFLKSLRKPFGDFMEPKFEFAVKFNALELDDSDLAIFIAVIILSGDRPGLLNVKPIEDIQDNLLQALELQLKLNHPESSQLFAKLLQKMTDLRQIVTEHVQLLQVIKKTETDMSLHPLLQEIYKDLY

Assay [16] deals with Nuclear receptor subfamily 1 group I member 2 (Homo sapiens) (UniProt O75469). Description: ATG_PXR_TRANS: Attagene TRANS-FACTORIAL HepG2 Assay for human Pregnane X Receptor (PXR) (AID 2283008; active = hit-call score of the fitted dose curve at least 0.9, where 1 is the maximum). The method, boiled down: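 Transactivation by exogenous PXR–GAL4 fusion measured as reporter transcript induction after 24 h compound treatment of transfected human HepG2 cells. Read-out via RT-PCR and capillary electrophoresis of labelled fragments, fitted upward relative to DMSO.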
Nuclear receptor subfamily 1 group I member 2 (Homo sapiens), sequence (O75469 whole entry, looked up, the tested form may be a part): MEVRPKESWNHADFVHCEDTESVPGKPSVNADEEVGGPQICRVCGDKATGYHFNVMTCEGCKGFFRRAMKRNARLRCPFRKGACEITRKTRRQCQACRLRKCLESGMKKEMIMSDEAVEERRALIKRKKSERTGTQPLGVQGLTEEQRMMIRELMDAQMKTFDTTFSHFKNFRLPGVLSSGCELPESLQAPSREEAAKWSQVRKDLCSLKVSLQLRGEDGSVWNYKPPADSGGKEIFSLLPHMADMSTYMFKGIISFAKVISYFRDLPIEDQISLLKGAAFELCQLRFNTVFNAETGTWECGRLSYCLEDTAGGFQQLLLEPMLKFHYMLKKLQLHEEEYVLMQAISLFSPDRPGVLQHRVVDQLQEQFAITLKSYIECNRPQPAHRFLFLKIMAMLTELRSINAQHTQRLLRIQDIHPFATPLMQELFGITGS

Assay [17] deals with human Retinoic Acid Receptor gamma (RARg), RARG (gene 5916) (UniProt P13631). Description: ATG_RARg_TRANS: Attagene TRANS-FACTORIAL HepG2 Assay for human Retinoic Acid Receptor gamma (RARg) (AID 2283009; active = hit-call score of the fitted dose curve at least 0.9, where 1 is the maximum). The method, boiled down: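 Readout: reporter transcript levels via RT-PCR, 6-FAM primer-extension labelling, HpaI digestion and capillary electrophoresis. Cells: HepG2 carrying transfected RARg-GAL4 chimera plus UAS reporter set. Dosing 24 h; DMSO negative control.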
human Retinoic Acid Receptor gamma (RARg), RARG (gene 5916), sequence (P13631 whole entry, looked up, the tested form may be a part): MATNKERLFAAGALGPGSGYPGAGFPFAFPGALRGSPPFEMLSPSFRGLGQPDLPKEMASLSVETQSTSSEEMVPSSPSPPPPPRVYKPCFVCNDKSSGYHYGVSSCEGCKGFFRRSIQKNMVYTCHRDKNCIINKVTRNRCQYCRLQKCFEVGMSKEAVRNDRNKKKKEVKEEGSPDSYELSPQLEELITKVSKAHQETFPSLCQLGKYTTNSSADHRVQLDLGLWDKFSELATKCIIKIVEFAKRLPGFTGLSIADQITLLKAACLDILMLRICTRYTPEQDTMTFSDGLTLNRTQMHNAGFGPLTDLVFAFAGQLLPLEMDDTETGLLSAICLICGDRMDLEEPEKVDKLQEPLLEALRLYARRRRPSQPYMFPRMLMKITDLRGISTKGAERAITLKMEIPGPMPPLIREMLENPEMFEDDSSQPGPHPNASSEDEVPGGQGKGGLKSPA

Assay [18] deals with human RAR-related Orphan Receptor gamma (RORg), RORC (gene 6097) (UniProt P51449). Description: ATG_RORg_TRANS: Attagene TRANS-FACTORIAL HepG2 Assay for human RAR-related Orphan Receptor gamma (RORg) (AID 2283011; active = hit-call score of the fitted dose curve at least 0.9, where 1 is the maximum). The gist of the method:
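Chimeric RORg-Gal4 transactivation in transfected HepG2; 24 h exposure; RT-PCR/capillary electrophoresis readout of reporter mRNA, DMSO baseline.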

Assay [19] deals with Retinoic acid receptor RXR-alpha (Homo sapiens) (UniProt P19793). Description: ATG_RXRa_TRANS: Attagene TRANS-FACTORIAL HepG2 Assay for human Retinoid X Receptor alpha (RXRa) (AID 2283012; active = hit-call score of the fitted dose curve at least 0.9, where 1 is the maximum). The method, boiled down: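 Read-out: fluorescent reporter-transcript fragments quantified by capillary electrophoresis after RT-PCR. Transiently transfected HepG2 cells carrying GAL4-UAS reporters and NR-GAL4 chimeras were exposed to chemical for 24 h; activity scored as increase over DMSO.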
Retinoic acid receptor RXR-alpha (Homo sapiens), sequence (P19793 whole entry, looked up, the tested form may be a part): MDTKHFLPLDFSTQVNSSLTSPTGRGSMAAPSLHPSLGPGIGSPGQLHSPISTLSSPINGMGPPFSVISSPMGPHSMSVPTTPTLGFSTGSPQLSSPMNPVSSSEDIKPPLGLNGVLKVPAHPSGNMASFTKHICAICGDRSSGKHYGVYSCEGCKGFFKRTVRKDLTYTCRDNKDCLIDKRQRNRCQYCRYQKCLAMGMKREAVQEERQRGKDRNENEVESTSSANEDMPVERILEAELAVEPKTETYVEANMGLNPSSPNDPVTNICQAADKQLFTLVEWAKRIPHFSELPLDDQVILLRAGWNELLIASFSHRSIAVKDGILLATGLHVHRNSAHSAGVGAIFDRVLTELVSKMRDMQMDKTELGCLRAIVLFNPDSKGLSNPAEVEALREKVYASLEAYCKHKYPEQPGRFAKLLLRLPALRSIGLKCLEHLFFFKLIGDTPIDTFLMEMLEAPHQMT

human Peroxisome Proliferator-activated Receptor alpha (PPARa), PPARA (gene 5465), sequence (Q07869 whole entry, looked up, the tested form may be a part): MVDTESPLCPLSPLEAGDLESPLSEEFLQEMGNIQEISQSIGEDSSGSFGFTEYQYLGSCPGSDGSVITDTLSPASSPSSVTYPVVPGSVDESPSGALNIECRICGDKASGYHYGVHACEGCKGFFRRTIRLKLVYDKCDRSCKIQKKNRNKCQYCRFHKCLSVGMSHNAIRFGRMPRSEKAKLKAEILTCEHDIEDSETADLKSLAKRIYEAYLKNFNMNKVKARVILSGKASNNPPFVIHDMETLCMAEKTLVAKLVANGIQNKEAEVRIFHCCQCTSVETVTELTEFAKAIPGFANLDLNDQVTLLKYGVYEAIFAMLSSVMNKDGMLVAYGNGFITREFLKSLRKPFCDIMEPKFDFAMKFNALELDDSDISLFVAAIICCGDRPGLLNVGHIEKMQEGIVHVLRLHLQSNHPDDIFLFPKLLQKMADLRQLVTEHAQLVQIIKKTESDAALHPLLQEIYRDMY
Cellular tumor antigen p53 (Homo sapiens), sequence (P04637 whole entry, looked up): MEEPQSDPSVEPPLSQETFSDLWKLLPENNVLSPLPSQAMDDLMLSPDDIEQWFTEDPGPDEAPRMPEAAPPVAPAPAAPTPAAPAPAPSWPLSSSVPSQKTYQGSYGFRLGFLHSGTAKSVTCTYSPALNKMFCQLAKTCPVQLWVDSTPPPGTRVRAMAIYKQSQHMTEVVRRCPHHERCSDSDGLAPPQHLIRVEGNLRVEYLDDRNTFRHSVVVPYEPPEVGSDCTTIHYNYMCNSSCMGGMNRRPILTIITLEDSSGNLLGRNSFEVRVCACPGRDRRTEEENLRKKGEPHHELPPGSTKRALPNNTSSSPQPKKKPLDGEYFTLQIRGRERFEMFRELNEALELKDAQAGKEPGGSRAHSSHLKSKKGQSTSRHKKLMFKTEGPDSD
human RAR-related Orphan Receptor gamma (RORg), RORC (gene 6097), sequence (P51449 whole entry, looked up, the tested form may be a part): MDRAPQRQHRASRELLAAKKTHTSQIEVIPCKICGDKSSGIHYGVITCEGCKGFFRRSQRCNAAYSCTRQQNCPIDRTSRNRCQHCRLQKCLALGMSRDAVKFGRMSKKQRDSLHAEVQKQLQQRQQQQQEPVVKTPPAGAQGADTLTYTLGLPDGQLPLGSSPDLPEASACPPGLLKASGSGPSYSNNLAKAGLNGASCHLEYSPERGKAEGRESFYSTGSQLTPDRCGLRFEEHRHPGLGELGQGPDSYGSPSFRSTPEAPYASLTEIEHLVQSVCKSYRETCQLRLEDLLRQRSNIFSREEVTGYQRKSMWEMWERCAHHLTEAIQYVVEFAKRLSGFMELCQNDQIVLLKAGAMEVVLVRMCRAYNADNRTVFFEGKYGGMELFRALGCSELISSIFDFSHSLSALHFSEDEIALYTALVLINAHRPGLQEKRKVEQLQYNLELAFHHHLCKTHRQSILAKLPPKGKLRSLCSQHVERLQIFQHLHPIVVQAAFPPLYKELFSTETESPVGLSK
human Retinoic Acid Receptor beta (RARb), RARB (gene 5915), sequence (P10826 whole entry, looked up, the tested form may be a part): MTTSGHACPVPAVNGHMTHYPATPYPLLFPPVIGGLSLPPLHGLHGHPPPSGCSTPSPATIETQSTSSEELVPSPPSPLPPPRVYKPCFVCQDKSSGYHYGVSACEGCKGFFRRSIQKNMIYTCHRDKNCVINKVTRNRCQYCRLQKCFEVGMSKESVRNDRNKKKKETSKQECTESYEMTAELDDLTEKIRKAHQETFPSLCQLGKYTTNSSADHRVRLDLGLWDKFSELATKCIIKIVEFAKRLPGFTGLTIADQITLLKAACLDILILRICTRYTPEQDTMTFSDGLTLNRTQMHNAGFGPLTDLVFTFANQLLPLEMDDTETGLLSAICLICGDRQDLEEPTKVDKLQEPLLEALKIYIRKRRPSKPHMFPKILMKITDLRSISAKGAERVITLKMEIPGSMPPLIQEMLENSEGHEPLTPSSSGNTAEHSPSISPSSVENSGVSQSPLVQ
Retinoic acid receptor alpha (Homo sapiens), sequence (P10276 whole entry, looked up, the tested form may be a part): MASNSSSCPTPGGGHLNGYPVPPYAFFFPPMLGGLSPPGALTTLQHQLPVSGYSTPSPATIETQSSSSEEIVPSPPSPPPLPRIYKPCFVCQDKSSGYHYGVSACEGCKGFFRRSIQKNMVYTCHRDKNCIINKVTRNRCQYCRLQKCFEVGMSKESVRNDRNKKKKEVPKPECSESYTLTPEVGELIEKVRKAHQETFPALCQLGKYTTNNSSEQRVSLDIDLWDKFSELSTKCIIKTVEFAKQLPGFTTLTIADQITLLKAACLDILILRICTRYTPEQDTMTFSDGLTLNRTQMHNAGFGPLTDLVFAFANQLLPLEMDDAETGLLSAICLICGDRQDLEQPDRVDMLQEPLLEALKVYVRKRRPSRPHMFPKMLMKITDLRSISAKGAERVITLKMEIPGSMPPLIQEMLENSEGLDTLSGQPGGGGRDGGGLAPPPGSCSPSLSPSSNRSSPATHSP

On to `C#CCOC(=O)/C=C(C)/C=C/CC(C)CCCC(C)C` (stereo not given), for which the molecule was called inactive in assay [1], in [4], in assay [5], in assay [7], in assay [10] and in assay [11]. Also, the molecule was called inactive in assay [12], in assay [13], in [17] and in assay [18]. Also, the AC50 is 57.3 µM (active) in assay [2]; 35.7 µM (active) in assay [3]; 33.5 µM (active) in [6]; 20 µM (active) in assay [8]; 14.9 µM (active) in assay [9]; 23.6 µM (active) in [14]. Besides, the figures for the AC50 in assay [15], in assay [16] and in assay [19] were 27.8 µM (active), 27.4 µM (active) and 14.1 µM (active), respectively.

Regarding `O=S(=O)(C(Cl)(Cl)Cl)C(Cl)(Cl)Cl`, the AC50 is 15.6 µM (active) in [1]; 2.87 µM (active) in assay [2]; 16.4 µM (active) in [3]; 15.1 µM (active) in assay [4]; 1.11 µM (active) in [5]; 1.24 µM (active) in assay [6]. The AC50 is 2.08 µM (active) in assay [7], 1.47 µM (active) in assay [8], 2.9 µM (active) in assay [11] and 0.2 µM (active) in assay [14]. Besides, the call in [9], in [10], in assay [15] and in [19] was inactive.

As for `c1ccc(-c2cccc(-c3ccccc3)c2)cc1`, the molecule was classed as inactive in assay [1], in [3], in [4], in assay [9], in [11] and in assay [15]. Moreover, the outcome in [19] was inactive. For the same molecule, the AC50 is 40.9 µM (active) in [2]; 4.68 µM (active) in assay [5]; 20 µM (active) in assay [6]; 20 µM (active) in assay [7]; 20 µM (active) in assay [8]; 13.2 µM (active) in assay [14]. In assay [16], the AC50 is 11.5 µM (active).

Regarding `Cc1cccc(OP(=O)(Oc2cccc(C)c2)Oc2cccc(C)c2)c1`, the result in assay [1], in assay [3], in assay [4], in assay [5], in assay [6] and in assay [7] was inactive. The outcome in assay [8], in assay [10] and in assay [11] was inactive. Further, the AC50 is 21.9 µM (active) in assay [2], 8.53 µM (active) in [14], 13.9 µM (active) in assay [15] and 0.521 µM (active) in assay [16].

A word on the AC50: it is the concentration giving half of the maximal activity seen.
